Experimental data published in PubChem BioAssay AID588590 (National Center for Advancing Translational Sciences (NCATS), 2011).
The campaign covered roughly 390,000 compounds. About 4,000 (1%) were called active. Another 7% or so got no clear call; they are omitted. Calls come from the whole dose curve; as a rule, active = well fitted inhibition curve with a large enough effect; inconclusive = small, poorly fitted or top-dose-only effect, or another doubt; inactive = no such curve, though single readings can be large or run the other way. The full list was thinned out, with actives kept by preference.

biological target: DNA polymerase iota (Homo sapiens) (UniProt Q9UNA4); experiment: qHTS for Inhibitors of Polymerase Iota; conditions: Pol iota fluorescent replication assay, 10 min; series mostly up to 115 µM
Sequence (Q9UNA4 whole entry, looked up): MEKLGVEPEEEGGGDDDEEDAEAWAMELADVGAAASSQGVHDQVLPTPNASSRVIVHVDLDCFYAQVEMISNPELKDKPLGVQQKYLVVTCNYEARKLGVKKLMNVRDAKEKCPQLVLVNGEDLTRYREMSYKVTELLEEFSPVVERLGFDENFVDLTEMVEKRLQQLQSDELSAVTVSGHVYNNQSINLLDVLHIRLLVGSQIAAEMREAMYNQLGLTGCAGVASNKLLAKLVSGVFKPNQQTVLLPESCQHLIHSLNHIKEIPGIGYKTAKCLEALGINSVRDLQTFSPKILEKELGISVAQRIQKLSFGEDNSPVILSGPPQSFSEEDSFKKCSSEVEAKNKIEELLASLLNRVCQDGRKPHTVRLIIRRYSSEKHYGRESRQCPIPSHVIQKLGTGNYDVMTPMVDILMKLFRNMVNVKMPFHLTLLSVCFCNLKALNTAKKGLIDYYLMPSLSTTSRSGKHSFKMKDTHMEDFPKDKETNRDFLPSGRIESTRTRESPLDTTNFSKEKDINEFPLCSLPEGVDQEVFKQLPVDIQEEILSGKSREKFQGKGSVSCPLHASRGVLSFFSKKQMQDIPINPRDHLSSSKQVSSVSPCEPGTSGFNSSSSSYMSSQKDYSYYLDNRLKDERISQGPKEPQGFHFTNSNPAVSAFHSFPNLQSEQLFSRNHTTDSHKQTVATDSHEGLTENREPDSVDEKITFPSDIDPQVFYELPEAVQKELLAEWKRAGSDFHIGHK
How it was run: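 Fluorescent replication assay read twice, at 0 min and 10 min after adding 50 nM (final) substrate. Enzyme (10 nM) and compounds were first incubated 15 min at room temperature; enzyme-free buffer wells were negative controls.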
Potency is the fitted concentration of half-maximal effect.

Potency, inactive:
C=Cc1ccc(Cn2c(C(=O)OC)cc3sc(C)cc32)cc1
OC(Cc1ccc2ccccc2n1)c1ccc(Cl)c(Cl)c1 (stereo not given)
C=CCc1c(C)nc2cc(-c3ccccc3)[nH]n2c1=O
COc1ccc(CCNC(=O)COC(=O)c2cnc(Cl)c(Cl)c2)cc1
COc1ccc(-c2ccnc(SCC(=O)N3CCOCC3)n2)cc1
O=C(Cc1cccs1)Nc1ccc([N+](=O)[O-])cc1
CC(C)Nc1nnc(SCC(=O)c2c[nH]c3ccccc23)s1
CCc1ccc(S(=O)(=O)c2nnn3c2nc(NCc2ccccc2OC)c2cc(Cl)ccc23)cc1
COCCCNC(=O)Cn1cc(/C=C(\C#N)C(=O)N2CCN(c3ccccc3)CC2)c2ccccc21
O=C(CN1C(=O)c2cccc3cccc(c23)C1=O)N1CCCCC1
Cn1c(=O)c2c(-c3ccccc3Br)n(Cc3ccccc3)cc2n(C)c1=O
Cc1ccc(-c2nn3c(=O)cc(CN4CCN(C(=O)Nc5cccc(C(F)(F)F)c5)CC4)nc3s2)cc1
O=C(Nc1ccccc1)N(Cc1cccnc1)Cc1ccco1
Cc1c(C)n(Cc2ccc(Cl)cc2)c2ccc(C(=O)N3CCN(c4ccccc4F)CC3)cc12
O=C(CNC(=O)c1ccc2ccccc2c1)Nc1ncccc1O
CC(=O)N1CCCc2cc(S(=O)(=O)N3CCC(C(=O)NC4CCCCC4)CC3)ccc21
Cc1ccccc1C(=O)NCc1nc(-c2ccc(Cl)cc2)no1
CCN(CC)S(=O)(=O)c1ccc2c(c1)N(CC(=O)NCc1ccccc1)C(=O)CS2
COc1ccc(CC(=O)n2nc(-c3cccnc3)nc2N)cc1
CCc1cccc(CC)c1NC(=O)Cn1c(=O)c(-c2cc(C)ccc2NC(C)=O)nc2ccccc21
COc1ccc(NC(=O)CCCc2nnc3n(CCC(C)C)c(=O)c4sccc4n23)c(OC)c1
O=C(NCCc1ccccn1)c1cc(-c2ccc(Cl)cc2)nc2ccccc12
COC(=O)c1cc(NC(=O)c2sc3ccccc3c2Cl)cc(C(=O)OC)c1
CCn1cc(C(=O)N(C)Cc2ccccc2)c(=O)c2cc(S(=O)(=O)N3CCCCCC3)ccc21
Cc1ccc(OCC(=O)OCc2cc(=O)n3nc(C4CC4)sc3n2)cc1C
CCc1cccc(NC(=O)CN(C)S(=O)(=O)c2ccc3[nH]c4c(c3c2)CCCC4)c1
O=C(O)CCCCCCCCc1cn(CN2C(=O)c3ccccc3C2=O)nn1
CC(C)(C)n1ncc2c(=O)n(Cc3c(Cl)cccc3Br)cnc21
CCOc1cc(C(=O)O)ccc1OCCOc1ccccc1
Cc1ccccc1OCc1nc2c3cnn(-c4ccccc4F)c3ncn2n1
CC(=O)Nc1ccc(NC(=O)C2CCCN2S(=O)(=O)c2cccc(C(F)(F)F)c2)cc1 (stereo not given)
O=C(NC(=S)Nc1cc(C(F)(F)F)ccc1N1CCOCC1)c1ccc(-c2cccc(Cl)c2)o1
Cc1ccccc1NC(=O)Cn1c(=O)n(Cc2ccco2)c(=O)c2ccc(C(=O)NC3CCCC3)cc21
O=S(=O)(c1ccc2nc(N3CCN(c4cccc(Cl)c4)CC3)ccc2c1)N1CCCCC1
COc1cc(-c2noc(-c3ccc(N4CCCC4)c([N+](=O)[O-])c3)n2)cc(OC)c1OC
CCOc1ccccc1NC(=O)Cn1nnc(C(=O)Nc2ccc(C)c(C)c2)c1N
CCOC(=O)C/C(C)=N\Nc1ccc([N+](=O)[O-])cc1[N+](=O)[O-]
O=S(=O)(NCc1ccccc1)c1ccc(S(=O)(=O)N2CCCC2)cc1
CC(C)(C)c1ccc(C(=O)C[n+]2cccc3cc(Cl)ccc32)cc1
COc1ccc(Cc2nnc(NC(=O)c3cc(OC)c(OC)c(OC)c3)s2)cc1OC
O=C(CSc1nc(=O)n(Cc2cccnc2)c2c1CCC2)Nc1ccc(F)cc1F
CCc1ccc(N2CC(C(=O)Nc3ccc(S(=O)(=O)Nc4nccs4)cc3)CC2=O)cc1 (stereo not given)
O=C(Nc1ccccc1Cl)N1CCC(CN2CCCCC2)CC1
COc1ccc(-c2nc(SCC(=O)N3CCOCC3)n[nH]2)cc1
CC(C)(C)OC(=O)N1CCC(c2c(C(=O)NCc3ccccn3)cnn2-c2ccc(F)cc2)CC1
Cc1cccc(-n2c(SCC(N)=O)nc3c(oc4ccccc43)c2=O)c1
COc1ccc(Cn2c(C(=O)O)c(CNCCc3cccs3)c3ccc(OC)cc32)cc1
COc1ccc(Nc2cc(C(=O)NCCCN(C)c3ccccc3)c3ccccc3n2)c(OC)c1
COc1cccc(N2CC(NC(=O)/C=C\c3ccccc3)CC2=O)c1 (stereo not given)
O=C(NC1CC(=O)N(c2ccccc2)C1)c1ccco1 (stereo not given)
CCc1ccc(NC(=O)CN2C(=O)CCSc3ccc(S(=O)(=O)N4CCCC4)cc32)cc1
Cc1cccc(NC(=O)CSc2nc3c(oc4ccccc43)c(=O)n2-c2ccc(F)cc2)c1
CCOc1ccc(C(=O)/C=C/c2cn(CC(O)CN3CCCCCC3)c3ccccc23)cc1 (stereo not given)
CCOC(=O)CSC1=Nc2ccccc2C2=NC(CCC(=O)NCc3ccc(F)cc3)C(=O)N12 (stereo not given)
Fc1ccc(CN2CCc3nc(Nc4ccccc4)ncc3C2)cc1F
Cc1ccc(C)c(N2CCN(Cc3nnc(-c4ccccc4)o3)CC2)c1
COC(=O)c1cnc(N2CCN(c3ccccc3OC)CC2)c2ccccc12
O=C(Cn1c(=O)nc(-c2ccccc2)c2cc(Cl)ccc21)NCc1ccc(Cl)cc1
CCCCc1nn2c(=O)cc(COC(=O)c3cccc(NC(=O)COc4ccccc4)c3)nc2s1
Cc1ccc(NC(=O)Cn2cnc3nc4c(cc3c2=O)CCCC4)cc1Cl
CCOc1ccccc1C(=O)NCc1ccc2c(c1)CCN2C(=O)c1ccc(F)cc1
Cc1ccc(Cl)cc1NC(=O)Cc1ccc(-n2c(C)nc3cccnc32)cc1
Cc1cc(C)cc(NS(=O)(=O)c2cc3c(cc2C)NC(=O)CO3)c1
CCc1ccc(N2CC(C(=O)N3CCCCCC3)CC2=O)cc1 (stereo not given)
O=C(NC1CC(=O)N(c2ccc(Cl)cc2)C1)C1CCCC1 (stereo not given)
Cc1c(N=Nc2ccc(N(C)C)cc2)c(=O)n(-c2ccccc2)n1C
COc1ccc2c(c1)C=C(C(=O)NCc1cc(Br)ccc1OC)CO2
O=C(COC(=O)c1cccnc1Cl)NC(=O)NC1CCCCC1
CCOc1c(CNCc2ccc(C(=O)O)cc2)cccc1OC
Cc1ccc(S(=O)(=O)N2CCN(S(=O)(=O)N3CCOCC3)CC2)cc1
COc1ccc(-c2nc(=N)sn2-c2ccccc2)cc1
C[N+]1(CC(=O)c2cccs2)CCOCC1
Cc1ccsc1-c1cc(C(=O)O)c2c(ccc3ccccc32)n1
Cc1cccc(NC(=O)CSc2nc(-c3ccco3)cc(C(F)(F)F)n2)c1C
Cc1cccc(N(C(=O)Cc2cccs2)C(C(=O)NCc2ccco2)c2ccncc2)c1 (stereo not given)
CCOc1ccc(-c2nonc2NC(=O)c2oc3ccc(CC)cc3c2C)cc1
CSc1nc(-c2ccccc2Cl)nc2c1Cc1c(CO)cnc(C)c1O2
CN(C)c1ccc(/C=c2\[nH]c(=O)/c(=C/c3ccc(N(C)C)cc3)[nH]c2=O)cc1
CCOC(=O)N1CCC(N2Cc3cccc(C(=O)Nc4c(C)cccc4CC)c3C2=O)CC1
COc1ccc(CNC(=O)c2ccc(NC(=O)N3CC4CCCN4c4ccccc43)cc2)cc1 (stereo not given)
CC1CCCN(c2nc3c(S(=O)(=O)c4ccc(C(C)C)cc4)nnn3c3ccsc23)C1 (stereo not given)

Potency, active:
C=CCn1c(=S)[nH]c2scc(-c3ccco3)c2c1=O 4.47 µM
O=C1NN(c2ccccc2)C(=O)/C1=C/c1ccc(-c2cccc(C(=O)O)c2)o1 8.91 µM
O=C(CSc1nc2ccccc2c(=O)[nH]1)Nc1nc(-c2ccc(Br)cc2)cs1 6.31 µM
Cc1cc(C)c2nc(-c3ccco3)cc(C(=O)O)c2c1 11.2 µM
O=C1CCCC(O)=C1N=Nc1ccc(S(=O)(=O)N2CCOCC2)cc1 35.5 µM
COc1cc(N/C=C2\CC(=O)NC(C)=C2C#N)cc(OC)c1OC 10 µM
Clc1ccccc1CSc1nnc(-c2ccco2)c(-c2ccco2)n1 14.1 µM
Cc1ccc(OCC(=O)OCc2cc(=O)n3nc(C4CC4)sc3n2)cc1 89.1 µM
Cc1ccc(N2NC(=O)/C(=C/C=C/c3ccco3)C2=O)cc1C 20 µM
COc1ccccc1C(=O)OCc1cc(=O)n2nc(-c3cccs3)sc2n1 79.4 µM
C1=C(N2CCOCC2)/C(=C/c2nc3ccccc3[nH]2)CC1 14.1 µM
O=C(COC(=O)c1ccccc1O)NCc1ccco1 35.5 µM
Cc1ccc(/C=C/C(=O)Nc2ccc([N+](=O)[O-])c(NC(=O)/C=C/c3ccc(C)o3)c2)o1 25.1 µM
O=C(c1[nH]ncc1-c1ccc(Cl)cc1)C1CO1 (stereo not given) 56.2 µM
CC(C)c1ccc(NS(=O)(=O)c2ccc3[nH]cc(C(=O)NC4CCCC4)c(=O)c3c2)cc1 79.4 µM
CSc1nnc(SCc2nc3sc(C(=O)O)c(C)c3c(=O)[nH]2)s1 3.98 µM
O=C(NCCc1ccco1)c1ccc(OCc2cn3ccccc3n2)cc1 44.7 µM
Cc1ccc(NC(=O)COc2ccc(/C=N\NC(=O)c3cccnc3)cc2)cc1C 22.4 µM
COCCNC(=O)Nc1ccc2nc(-c3ccco3)c(-c3ccco3)nc2c1 2.82 µM
